# In the supplement of paper PMC12636033:
# ± gives the standard deviation of the averaged measurements. In all, about 33,000 sequences were measured (“E-score (rank enrichment, -0.5 to 0.5)”: median about -0.0028, highest 2% from about 0.23 on). Shown is part of a subset that was picked to be rich in the highest values.
# Tested on: 2Sb-muMax20 (muMax20 with two 1,3-bis(methyl)benzene Cys staples, A13C/A17C and Q88C/A92C, C-terminal Lys)
# Experiment: PBM 8-mer E-score (E-score (rank enrichment, -0.5 to 0.5)); higher = stronger preferential binding
# Description: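 Protein binding microarray (universal PBM chip covering all 10-mers in fixed probe flanks) with chemically synthesized human Max(13-93) bHLH-LZ analogs (not full-length Max) bearing noncanonical residues (hArg, Tha, Aib, Nle at 65) and aromatic Cys staples. Read-out per 8-mer (and its reverse complement): E-score (rank-based enrichment, -0.5 to 0.5) and Z-score of median probe intensity.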
row,Sequence,PBM 8-mer E-score
1,CAAATTTC,0.208 ± 0.085
2,CCTAAACC,0.0137 ± 0.051
3,GCATGTAC,0.172 ± 0.024
4,AGTAAGTG,0.2306 ± 0.0021
5,CATATATC,0.13 ± 0.055
6,CATATATG,0.305 ± 0.007
7,ACCATAAC,0.1 ± 0.012
8,ATCCCCAT,0.118 ± 0.011
9,ATTAGTTA,0.233 ± 0.039
10,AACATAAT,0.297 ± 0.014
11,ATTGGTTC,0.0837 ± 0.026
12,CTAAGTGA,-0.204 ± 0.046
13,AATGGCGG,-0.0858 ± 0.063
14,ATAATTAA,0.141 ± 0.023
15,CCACCCCA,0.275 ± 0.1
16,CCTATAGG,0.0292 ± 0.035
17,ATACGTAC,0.16 ± 0.0041
18,ATGGCCAG,0.113 ± 0.0052
19,ACGACTAC,-0.086 ± 0.0098
20,GACAGAAA,0.111 ± 0.013
21,AATAATTA,0.269 ± 0.06
22,CACCCCTG,0.0699 ± 0.055
23,AGTATCTA,0.329 ± 0.0077
24,AATAGCAC,0.0775 ± 0.071
25,GACTTCAA,0.15 ± 0.0026

row,Sequence,PBM 8-mer E-score
1,TGAAGTAA,0.1 ± 0.05
2,CCGTGCAA,-0.0691 ± 0.042
3,ACTAGTAT,0.201 ± 0.067
4,ATAGGGTA,0.123 ± 0.025
5,ATATATAT,0.00253 ± 0.052
6,AAATGTGG,0.114 ± 0.11
7,CGTATTTA,0.2434 ± 0.0022
8,ACTTACCC,0.166 ± 0.053
9,AATATGGC,0.221 ± 0.025
10,TATAGGAA,0.255 ± 0.038
11,ACAATTGA,0.194 ± 0.031
12,TAATGCGA,0.018 ± 0.0008
13,TACAGAAA,0.256 ± 0.021
14,AACTATTA,0.252 ± 0.069
15,CTAATAGA,0.12 ± 0.054
16,GTATTAAA,0.177 ± 0.05
17,AATGCATT,0.282 ± 0.018
18,GTTGGGTA,0.1494 ± 0.00044
19,AATGAAGT,0.238 ± 0.026
20,ACGTGTTG,0.258 ± 0.013
21,ACAATCTC,0.149 ± 0.018
22,GAAGGTAA,0.0664 ± 0.084
23,CCTGCACC,-0.0811 ± 0.0012
24,CTAAATTA,0.0224 ± 0.0043
25,CGGAATGC,-0.00566 ± 0.015

row,Sequence,PBM 8-mer E-score
1,CAAGCGCC,-0.226 ± 0.091
2,CGGTATTC,-0.204 ± 0.072
3,CCTTACAA,-0.0496 ± 0.00098
4,CGGTAGCA,0.0259 ± 0.0084
5,TGAATCAA,0.0626 ± 0.026
6,GATGATTA,-0.00815 ± 0.038
7,ATAAATTG,0.165 ± 0.082
8,ACACGAGT,0.248 ± 0.044
9,AGCCATAA,0.0405 ± 0.0087
10,AAAAGCTC,-0.0474 ± 0.048
11,ATATTCAT,0.238 ± 0.022
12,CACGCGTA,0.199 ± 0.021
13,CAGGAGAA,0.107 ± 0.037
14,GGGCATCA,0.0183 ± 0.046
15,CGTAATTA,0.202 ± 0.046
16,TATGATAA,0.0883 ± 0.068
17,CATGCAAG,0.0851 ± 0.0044
18,GCGACATA,-0.0543 ± 0.01
19,CGTAATAG,0.168 ± 0.063
20,ATAATGTG,0.159 ± 0.037
21,CACGTGGA,0.383 ± 0.029
22,GGTATAGA,0.0611 ± 0.0045
23,AGCGCTCA,-0.0925 ± 0.0074
24,GTTGAAAA,0.103 ± 0.084
25,CTGAACTA,-0.149 ± 0.065

row,Sequence,PBM 8-mer E-score
1,GCTGTGCA,-0.0668 ± 0.075
2,CAACATGG,0.138 ± 0.066
3,AGTATTAC,0.236 ± 0.075
4,CGTCCACG,-0.0278 ± 0.092
5,CGCTTGTA,0.123 ± 0.13
6,CAGTCCTC,0.00033 ± 0.011
7,AACGTGCG,0.152 ± 0.016
8,ATTAACAA,0.154 ± 0.00047
9,GATGGCAA,0.242 ± 0.012
10,ATTTGGGG,0.267 ± 0.0073
11,AATTAATG,0.239 ± 0.033
12,TAACGGAA,0.149 ± 0.021
13,CCGCCCAA,-0.0271 ± 0.08
14,TACGTGGA,0.0786 ± 0.0068
15,TACAACAA,0.268 ± 0.0087
16,CATGAGCG,-0.0614 ± 0.0046
17,ATAGCAAA,0.1715 ± 0.0012
18,ACTCCGAC,-0.182 ± 0.046
19,ACGGGAAT,-0.08 ± 0.016
20,CAGTTAAC,0.0298 ± 0.036
21,ACAAAACC,0.13 ± 0.14
22,CGCCGCCC,-0.0329 ± 0.11
23,ATTAATTC,0.105 ± 0.042
24,TCAATTGA,0.1 ± 0.058
25,ACGTGCAA,0.252 ± 0.037

row,Sequence,PBM 8-mer E-score
1,TCCTAAGA,-0.186 ± 0.031
2,ATCATAAA,0.000625 ± 0.011
3,CTATGATA,0.0532 ± 0.035
4,CTTCATAC,0.0955 ± 0.029
5,TACGAGGA,0.169 ± 0.069
6,ACCCCTCC,0.258 ± 0.052
7,ATCACGTG,0.4 ± 0.014
8,AATGAAGG,0.0344 ± 0.037
9,ATTATCCA,0.0946 ± 0.055
10,ACCGGGCA,-0.237 ± 0.053
11,ATCTCGAC,-0.0985 ± 0.011
12,TTAAAGAA,0.125 ± 0.032
13,AACATAAG,0.118 ± 0.021
14,GCACCCCC,-0.265 ± 0.028
15,AACGAGAT,-0.0543 ± 0.025
16,AAGGTTCC,-0.178 ± 0.069
17,GATAATAC,0.234 ± 0.042
18,AATTCCCA,0.251 ± 0.056
19,ATAGGAGG,-0.0435 ± 0.015
20,CCCGCCCG,0.116 ± 0.12
21,CCACATCC,0.00851 ± 0.069
22,AACAAACC,0.0286 ± 0.068
23,AAGAGGCC,-0.129 ± 0.067
24,AGTGTGCA,0.127 ± 0.052
25,ACGATAAA,0.014 ± 0.017

row,Sequence,PBM 8-mer E-score
1,ATAACTAA,0.112 ± 0.031
2,CACATACG,0.0173 ± 0.041
3,TGAGACAA,0.109 ± 0.058
4,TTACAAAA,0.181 ± 0.03
5,AACATAAA,0.145 ± 0.0096
6,CACTTGAC,-0.0462 ± 0.076
7,AGGGGATA,0.303 ± 0.046
8,AACCGATC,-0.0993 ± 0.0093
9,AAGTTTAC,-0.0181 ± 0.035
10,CCTTGTTA,0.281 ± 0.032
11,ATGAACTC,-0.04627 ± 0.0002
12,ATATAAGA,0.249 ± 0.011
13,GGCATCAC,0.0631 ± 0.11
14,AGCTACTA,0.0815 ± 0.033
15,CCTACAAG,-0.0983 ± 0.063
16,CCGTGTTA,0.0249 ± 0.014
17,ACAGCAAT,0.0979 ± 0.018
18,GACGTGAA,-0.272 ± 0.011
19,CGGTAAGA,0.00167 ± 0.075
20,AGCATTAT,0.224 ± 0.0032
21,CTGGACAC,-0.2589 ± 0.0024
22,AATTTGAT,-0.0177 ± 0.068
23,GGACACAA,0.238 ± 0.045
24,ATAAAGCA,0.261 ± 0.077
25,TCGCAGCA,-0.185 ± 0.015

row,Sequence,PBM 8-mer E-score
1,AATGCAAA,0.247 ± 0.034
2,GACATCTA,-0.1 ± 0.066
3,AACCATTG,-0.163 ± 0.044
4,CCCCTAAA,0.0345 ± 0.052
5,CCGCCTCG,-0.04 ± 0.07
6,ATAGTGCG,0.0132 ± 0.011
7,CGCATGCG,0.279 ± 0.067
8,CCCATAAC,0.128 ± 0.0013
9,GCTGGCGA,-0.207 ± 0.015
10,CCGCACTA,-0.0974 ± 0.0081
11,GCTGTATA,0.218 ± 0.05
12,CACCTATG,-0.067 ± 0.015
13,ACAACAAC,0.0959 ± 0.0063
14,ATTCATTC,0.249 ± 0.029
15,GTCGCGAA,-0.208 ± 0.09
16,CATACGTA,0.3021 ± 0.0027
17,AGCGAACC,-0.0262 ± 0.033
18,GGCCCGAC,-0.223 ± 0.016
19,CACCCCTC,0.278 ± 0.026
20,AAGCCCAA,0.14 ± 0.085
21,ATTGATGG,0.254 ± 0.0094
22,ACAATTAC,0.194 ± 0.031
23,ACCCACCA,0.274 ± 0.027
24,ACGTGATC,0.187 ± 0.028
25,ATATCCTA,0.0634 ± 0.0093

row,Sequence,PBM 8-mer E-score
1,GACTGCCA,-0.0667 ± 0.023
2,GATATTAA,0.123 ± 0.014
3,ATGAGGTG,0.103 ± 0.034
4,ACTCCCAA,0.141 ± 0.025
5,ATCCACAA,0.0617 ± 0.059
6,ACTGTTAG,-0.0514 ± 0.065
7,CGCCTCCG,-0.115 ± 0.014
8,AACATATG,0.182 ± 0.013
9,AAGACCCA,0.042 ± 0.021
10,ACGCGCGC,0.1365 ± 0.00093
11,AATATGGG,0.178 ± 0.024
12,ATCATGAT,0.267 ± 0.045
13,AATATTAC,0.26 ± 0.0093
14,GCCAATTA,0.127 ± 0.041
15,ATCGTCCG,-0.149 ± 0.027
16,CGAAGTCA,-0.106 ± 0.12
17,GAATGCTA,-0.216 ± 0.036
18,CCTGAAAC,-0.0931 ± 0.062
19,ATGTAAGA,0.104 ± 0.011
20,CCCCCCCG,-0.2 ± 0.13
21,AAAGCGGA,0.0459 ± 0.0043
22,GGACCAGA,-0.2186 ± 0.0017
23,ACCCACGA,0.0473 ± 0.015
24,AAGTTTAG,0.193 ± 0.079
25,CCCACTTC,0.184 ± 0.051

row,Sequence,PBM 8-mer E-score
1,GCACGTTA,0.1 ± 0.012
2,CAATAACG,0.105 ± 0.029
3,CCATATCA,0.076 ± 0.055
4,ATGGGGTG,0.238 ± 0.0055
5,ACACTGCA,-0.0884 ± 0.039
6,ACATATGG,0.15 ± 0.036
7,CGGCGCAA,-0.0906 ± 0.015
8,GCGTAAAC,0.0507 ± 0.016
9,GCCCATAA,0.0149 ± 0.062
10,GTAAGGGA,-0.0384 ± 0.016
11,TAATTATA,0.262 ± 0.03
12,AATTCCCC,0.162 ± 0.019
13,GATAACTA,0.237 ± 0.0032
14,GAGGGTCA,-0.00483 ± 0.032
15,GCGATCGC,0.261 ± 0.0046
16,GACCCCTC,0.0964 ± 0.036
17,CACACCTG,-0.176 ± 0.087
18,TGACACAA,0.239 ± 0.0028
19,CACTATAA,-0.0514 ± 0.028
